Assay outcomes as filed in PubChem.
3T3 cytotox: kills NIH 3T3 cells | NIH 3T3 viability, CellTiter-Glo ATP luminescence, 48-72 h | Potency, µM (doses to about 96.7 µM), inactives show top-dose activity change, negative = cytotoxicity, most hits filed as inhibitors | 94,000 compounds, 4.3% hits | AID 1345082; active = well fitted curve in the direction sought with a large enough effect; inconclusive = small, poorly fitted or top-dose-only effect, or another doubt; inactive = no such curve, though single readings can be large; an effect the other way counts as inactive or inconclusive; also: % is scaled to controls: 0 for no effect and ±100 for the full control effect; nearly all actives have a fitted effect of over 55% in size
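Cytotoxicity was measured by CellTiter-Glo ATP luminescence after 48 or 72 h compound exposure at 37 °C. Mouse NIH 3T3 fibroblasts were seeded at 400 cells/well and dosed by 23 nL pin transfer.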
FLuc inh: Photinus pyralis luciferase inhibition; P08659; purified P. pyralis luciferase, luminescence, biochemical; Potency, µM (highest dose often 115 µM), usual class: inhibitors; 76,000 compounds, 2.5% hits; AID 1347043; active = well fitted curve in the direction sought with a large enough effect; inconclusive = small, poorly fitted or top-dose-only effect, or another doubt; inactive = no such curve, though single readings can be large; an effect the other way counts as inactive or inconclusive; also: % is scaled to controls: 0 for no effect and ±100 for the full control effect; nearly all actives have a fitted effect of over 65% in size
Target sequence (P08659 whole entry, looked up): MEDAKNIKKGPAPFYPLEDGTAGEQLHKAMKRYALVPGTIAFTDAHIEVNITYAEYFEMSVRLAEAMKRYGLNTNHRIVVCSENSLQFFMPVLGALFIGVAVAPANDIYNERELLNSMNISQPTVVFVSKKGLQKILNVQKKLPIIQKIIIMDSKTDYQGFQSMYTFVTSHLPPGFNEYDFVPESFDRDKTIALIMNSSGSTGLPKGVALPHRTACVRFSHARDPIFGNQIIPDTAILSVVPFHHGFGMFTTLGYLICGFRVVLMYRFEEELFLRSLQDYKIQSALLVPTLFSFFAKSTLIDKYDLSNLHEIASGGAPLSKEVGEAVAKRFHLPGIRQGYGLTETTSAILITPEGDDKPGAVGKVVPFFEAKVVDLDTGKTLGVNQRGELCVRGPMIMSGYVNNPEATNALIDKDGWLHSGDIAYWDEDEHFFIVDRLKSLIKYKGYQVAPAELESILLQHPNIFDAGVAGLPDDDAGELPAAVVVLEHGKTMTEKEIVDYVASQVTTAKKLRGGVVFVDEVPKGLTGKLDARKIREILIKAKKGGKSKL
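Luminescence read by CCD imager after adding enzyme (10nM final) to wells holding compound, titrated in qHTS. Substrates 10uM each D-luciferin and ATP; buffer 50mM Tris acetate pH 7.5, 10mM Mg acetate, Tween-20, BSA.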
NPR1 antag: human Npr1 receptor antagonism; HEK293 hNpr1 GloSensor cGMP, ANP-stimulated luminescence; Potency, µM (doses to about 46.3 µM), inactives show top-dose activity change, negative = inhibition, usual class: inhibitors; 76,000 compounds, 1.6% hits; also: % is scaled to controls: 0 for no effect and ±100 for the full control effect; nearly all actives have a fitted effect of over 60% in size
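Compound pre-incubated 30 min at room temperature on GloSensor-loaded HEK293 cells stably carrying hNpr1 and the pGS-40F cGMP biosensor. Stimulation uses hNppA at 0.1 nM final; luminescence is taken at baseline and 20 min post-agonist.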
HEK cytotox: kills HEK 293 cells; HEK 293 viability, ATP luminescence (CellTiter-Glo), 48-72 h; Potency, µM (highest dose often 115 µM), without a hit: top-dose activity change, negative = cytotoxicity, most hits filed as inhibitors; 94,000 compounds, 6.6% hits; AID 1345083; active = well fitted curve in the direction sought with a large enough effect; inconclusive = small, poorly fitted or top-dose-only effect, or another doubt; inactive = no such curve, though single readings can be large; an effect the other way counts as inactive or inconclusive; also: % is scaled to controls: 0 for no effect and ±100 for the full control effect; nearly all actives have a fitted effect of over 60% in size
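HEK 293 seeded at 250 cells/well receive compound via pintool. After 48 or 72 hr at 37 degree Celsius, 5% CO2 and 95% humidity, CellTiter-Glo is dispensed and luminescence read following 10 min at room temperature.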
Npr1 antag conf: confirmation of human Npr1 natriuretic peptide receptor antagonists; shares compounds with NPR1 antag; HEK293 hNpr1 cGMP GloSensor luminescence, ANP-stimulated; Potency, µM (top dose mostly 57.6 µM), for inactives: top-dose activity change, negative = inhibition, usual class: inhibitors; 1,400 compounds, 76% hits; AID 1347044; also: nearly all actives have a fitted effect of over 70% in size
NPR2 antag: hNpr2 antagonism, selectivity versus Npr1; HEK293 hNpr2 GloSensor cGMP luminescence, CNP-stimulated; Potency, µM (highest dose often 57.6 µM), inactives show at the top dose activity change, negative = inhibition, actives largely listed as inhibitors; AID 1347046; 1,400 compounds, 67% hits; shares compounds with NPR1 antag; also: nearly all actives have a fitted effect of over 70% in size
FLuc counter: FLuc enzyme inhibition, Npr1 counter-screen; 1,400 compounds, 0.7% hits; Potency, µM (highest dose often 57.6 µM), inactives show at the highest dose activity change, negative = inhibition, usual class: inhibitors; purified FLuc enzyme, luminescence, Km substrate; shares compounds with NPR1 antag; active = well fitted curve in the direction sought with a large enough effect; inconclusive = small, poorly fitted or top-dose-only effect, or another doubt; inactive = no such curve, though single readings can be large; an effect the other way counts as inactive or inconclusive; also: 0% is about no effect
GloSensor ctrl: control cell line activity, Npr1 antagonist counter-screen. shares compounds with NPR1 antag. 1,400 compounds, 69% hits. Potency, µM (top dose mostly 57.6 µM), inactives show at the highest dose activity change, negative = inhibition, hits mostly inhibitors. HEK293 GloSensor cGMP, SNP-stimulated, luminescence; also: % is scaled to controls: 0 for no effect and ±100 for the full control effect; nearly all actives have a fitted effect of over 70% in size
* marks the source's active call; other numbers are inactive results; i = inactive; ? = inconclusive; / = no result given; [ ] = remark or other dose. Sampled rows, rich in hits. Any-hit rate of the full collection: about 11%. Unless noted, calls follow the shape of the full dose curve. Potency is read from the fitted curve at half-maximal effect.

SMILES	3T3 cytotox	FLuc inh	NPR1 antag	HEK cytotox	Npr1 antag conf	NPR2 antag	FLuc counter	GloSensor ctrl
O=c1ccc(N2CCC(NS(=O)(=O)c3ccccc3Cl)CC2)nn1CC1CC1	?	i	13µM*	-39%	27µM*	22µM*	-1%	24µM*
CC(C)c1noc(-c2cn(C3CCN(C(=O)c4cccc(Cl)c4)C3)nn2)n1 (stereo not given)	?	i	?	?	24µM*	27µM*	7%	22µM*
Cc1ccccc1-c1cnc2[nH]cc(CC(=O)NCc3cccnc3)c2c1	?	i	32µM*	79µM*	31µM*	28µM*	2%[86.2 µM]	25µM*
Cc1nn2c(c1-c1ccccc1Oc1ccccc1)N(Cc1ccc(C(=O)O)cc1)CCC2	25µM*	i	2.8µM*	45µM*	?	?	1%[86.2 µM]	?
O=C(NCCc1ccccc1F)c1ccc2oc(-c3ccncc3)nc2c1	-4%[138 µM]	/	/	-11%[172 µM]	/	/	/	/
Cc1ccc(C(=O)N2CCC(F)(C(=O)N3CCOCC3)CC2)s1	2%	/	/	-1%	/	/	/	/
O=C(Nc1cccc(-c2nnc3n2CCCC3)c1)c1ccc(F)cc1F	-21%	i	2%	-7%	/	/	/	/
Cc1nn2c(c1-c1ccccc1OCc1ccccc1)N(C(=O)CCc1cccnc1)CCC2	?	i	?	?	?	?	4%	-2%
COc1cccc(CN2Cc3nc(-c4ccncc4)ccc3OCC2=O)c1	?	i	-29%[70.6 µM]	?	/	/	/	/
COCCNc1ncc(-c2ccncc2)c2c1OCC2	?	i	4%[70.6 µM]	-26%[230 µM]	/	/	/	/
COc1ccccc1CN1CCNc2cnc(Oc3ccccc3)cc2C1	?	i	-14%[70.6 µM]	?	/	/	/	/
Cc1nc2cccnc2n1CC1CCCN(S(=O)(=O)c2ccc(C(C)C)cc2)C1 (stereo not given)	?	i	?	?	27µM*	?	4%	24µM*
O=C1NCc2ccccc2CC12CCN(Cc1ccc3ccccc3n1)CC2	-17%	/	/	?	/	/	/	/
CNC(=O)c1cc(C2CC2)nc2onc(C3CCN(C(=O)N(C)C)CC3)c12	5%[138 µM]	/	/	-5%[172 µM]	/	/	/	/
Cc1cnc(CC2CCCN(C(=O)NCC(C)C)C2)n1Cc1ccc(F)cc1 (stereo not given)	-12%	i	6%	-13%	/	/	/	/
Cc1ccc(-c2cn3c(n2)CO[C@@H](CNC(=O)c2ccccc2)C3)cc1	-9%[138 µM]	?	1%[70.6 µM]	?	/	/	/	/
CCc1nc2c(c(-c3ccc(Cl)cc3)n1)CN(C(=O)c1ccc(C(F)(F)F)cc1)CC2	?	i	5%	?	/	/	/	/
CC(C)NC(=O)Cc1ccc(N(Cc2ccc(F)cc2)C(=O)c2ccco2)cc1	-15%	i	0%	-15%	/	/	/	/
OC[C@@H]1CN(C2CCCCC2)C[C@H]1c1nc(-c2ccncc2)no1	-18%	?	5%	-27%	/	/	/	/
Fc1ccccc1-c1nnc([C@H]2CCN(Cc3ccccc3)C2)o1	?	?	1%[70.6 µM]	-22%[172 µM]	/	/	/	/
COc1ccc(Cc2nnc3ccc(C(=O)NCc4ccc(F)cc4)cn23)cc1	?	/	/	-24%	/	/	/	/
COc1ccc(-c2cccc(C(=O)N3CCN(C(=O)C4CC4)CC3)c2)nn1	-18%	/	/	-10%	/	/	/	/
COCC1CN(C)CC12CCN(C(=O)CCc1ccccc1OC)CC2 (stereo not given)	-17%	i	-9%	?	/	/	/	/
CCNc1cc(N2CCC(CCC(=O)N3CCN(c4cccc(OC)c4)CC3)CC2)ncn1	?	i	11µM*	35µM*	17µM*	19µM*	-19%	17µM*
COc1cccc(N2CCN(c3nc(C(=O)NCc4cccc(C)c4)cs3)CC2)c1	?	i	13µM*	?	12µM*	11µM*	-3%	12µM*
SMILES	3T3 cytotox	FLuc inh	NPR1 antag	HEK cytotox	Npr1 antag conf	NPR2 antag	FLuc counter	GloSensor ctrl
CCc1ncc2c(=O)n(Cc3ccc(OC)cc3)ccn12	-26%	i	10µM*	?	12µM*	12µM*	-3%	8.6µM*
Cc1ccccc1C(=O)N1CCC(Cc2nc(-c3ccccc3)no2)CC1	?	i	8.9µM*	?	11µM*	17µM*	-3%	11µM*
COc1ccc(NC(=O)c2cc3n(n2)CC(c2ccc(Br)cc2)OC3)cc1OC (stereo not given)	?	i	?	45µM*	?	-25%	-2%	?
CC1=C(C(=O)OC(C)C)C(c2ccccc2C)N2C(CC(=O)NCC3CC3)=CSC2=N1 (stereo not given)	?	i	?	10µM*	?	?	-1%	?
CSc1ccc(CNC(=O)C2CCN(c3cc(C(F)(F)F)ncn3)CC2)cc1	?	i	13µM*	?	19µM*	22µM*	4%	15µM*
Cc1ncsc1C(=O)N1CCNc2cnc(Nc3cccc(F)c3)nc2C1	?	i	14µM*	?	13µM*	18µM*	-1%[86.2 µM]	11µM*
CCc1ccc(C(=O)N2CCC(Cc3nc(-c4ccc(OC)cc4)no3)CC2)cc1	?	i	3.5µM*	?	6.1µM*	9.7µM*	-1%	6.9µM*
Cc1ccc(C(=O)N[C@H]2CO[C@H]3[C@@H]2OC[C@@H]3n2nnnc2Oc2ccccc2)cc1	?	i	8.9µM*	?	11µM*	16µM*	1%[86.2 µM]	9.9µM*
